Test results published in PubChem BioAssay.
Values without a mark were called inactive. How the calls were made is not given here.

molecular target: Pantothenate synthetase (Mycobacterium tuberculosis (strain ATCC 25618 / H37Rv)) (UniProt P9WIL5); experiment: Coupled enzyme confirmation of inhibitors against recombinant Mtb PanC (AID 375); conditions: coupled enzyme assay; at 10 µM, hits give high values;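 further: 0% = full reaction with vehicle and 100% = no enzyme background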
Sequence (P9WIL5 whole entry, looked up): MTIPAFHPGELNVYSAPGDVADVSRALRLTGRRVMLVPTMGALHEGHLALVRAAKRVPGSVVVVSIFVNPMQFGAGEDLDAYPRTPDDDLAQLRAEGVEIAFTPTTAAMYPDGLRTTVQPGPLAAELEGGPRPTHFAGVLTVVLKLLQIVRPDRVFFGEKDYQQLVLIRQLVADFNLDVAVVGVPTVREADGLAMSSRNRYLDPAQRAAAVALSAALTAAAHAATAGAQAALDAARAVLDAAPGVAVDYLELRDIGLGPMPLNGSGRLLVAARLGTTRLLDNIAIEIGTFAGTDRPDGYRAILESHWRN

Row | SMILES | inhibition [%]
1 | COc1ccc(N(C(=O)c2ccco2)S(=O)(=O)c2cc(OC)ccc2OC)cc1 | 0
2 | COc1cc(NC(=O)c2cccs2)cc(OC)c1 | 0
3 | CC(C)OC(=O)CSc1nnnn1-c1ccc2c(c1)OCCO2 | 2
4 | COc1ccc2nc3oc(C(=O)NC4CCN(Cc5ccccc5)CC4)cc3cc2c1 | 1
5 | Cn1c(SCC(=O)Nc2ccc3c(c2)OCO3)nnc1-c1cnccn1 | 1
6 | O=C(NCc1nc2ccccc2[nH]1)c1ccc(Cl)c(S(=O)(=O)N2CCCC2)c1 | 1
7 | Cc1ccc(NC2=NC(c3ccccc3)n3c(nc(C)cc3=O)N2)cc1 (stereo not given) | 13
8 | C[C@@H]1C[C@H]2[C@@H]3CCC4=CC(=O)C=C[C@]4(C)[C@@]3(F)[C@@H](O)C[C@]2(C)[C@@]1(O)C(=O)COP(=O)(O)O | 5
9 | COc1ccc2oc(=O)c(C(=O)N3CCN(c4ccccc4F)CC3)cc2c1 | 0
10 | Nc1nc2ccc(OC(F)(F)F)cc2s1 | 7
11 | Cc1cc(OCC(=O)NCCO)cc(C)c1Cl | 3
12 | CCOC(=O)c1cc(-c2ccco2)nc2c1c(C)nn2CCC#N | 0
13 | O=C(COc1cccc(Oc2ccccc2)c1)Nc1ncccn1 | 2
14 | COc1ccc(NC(=O)C2Cc3ccccc3C(=O)O2)cc1 (stereo not given) | 0
15 | Cc1cc(NC(=O)c2ccc(Cl)cc2)no1 | 0
16 | CCN(CC)S(=O)(=O)c1ccc2[nH]cc(C(=O)NCCC3=CCCCC3)c(=O)c2c1 | 0
17 | COc1ccc(N(CC(=O)NCCSC(C)(C)C)S(C)(=O)=O)c(OC)c1 | 2
18 | COC(=O)C1=C(C)NC(C)=C(C(=O)OC)C1C1CC=CCC1 (stereo not given) | 3
19 | COCCCNCC(=O)Nc1ccc(OC(F)(F)F)cc1 | 3
20 | CC(C)C(OC(=O)c1ccco1)C(=O)NCc1ccccc1 (stereo not given) | 5

Row | SMILES | inhibition [%]
21 | CCOC(=O)CSc1nc2ccccc2n2cnnc12 | 0
22 | Cc1nc2cc(NC(=O)N3CC4(C)CC3CC(C)(C)C4)ccc2n1C (stereo not given) | 8
23 | COc1cccc(OC)c1C(=O)Nc1cccc(C(C)=O)c1 | 2
24 | CCCCN(c1ccccc1)S(=O)(=O)c1ccc2c(c1)CCN2C(=O)CCC(=O)O | 0
25 | CCOC(=O)c1oc2cc(OCC(N)=O)ccc2c(=O)c1-c1ccc(OC)c(OC)c1 | 3
26 | CN(C)S(=O)(=O)N1CCN(C(=O)N(c2ccccc2)c2ccccc2)CC1 | 0
27 | N#C/C(=C(/O)CN1CCOCC1)c1nc2ccccc2s1 | 0
28 | Cc1ccc(C2C(C(=O)c3sc(C)nc3C)=C(O)C(=O)N2CCN(C)C)o1 (stereo not given) | 0
29 | CN(Cc1nc(-c2ccncc2)no1)S(=O)(=O)c1ccc(Cl)cc1 | 0
30 | COc1ccccc1NC(=O)CSc1nnc(Cc2cccn2C)n1-c1ccc(F)cc1 | 0
31 | C#CCSc1nc(-c2cccs2)ccc1C#N | 0
32 | COC(=O)C1(C)NC(c2ccco2)C2C(=O)N(c3ccc(C)cc3)C(=O)C21 (stereo not given) | 4
33 | COc1ccc2c(c1)C(=O)N(c1ccccc1OC)C(=O)C2 | 0
34 | N#Cc1cnc(SCCc2ccccc2)nc1N | 0
35 | COC(=O)c1cn(C(=O)c2ccc(Br)o2)c2ccccc12 | 0
36 | Cc1ccc(-n2ncc3c(=O)n(CC(=O)N4CCCc5ccccc54)cnc32)cc1C | 4
37 | Cc1cc(C)n(-c2nc3nonc3nc2-n2nc(C)cc2C)n1 | 0
38 | CCOC(=O)c1ccc(NS(=O)(=O)c2ccc3c(c2)CCCN3C(C)=O)cc1 | 0
39 | CCn1c(SC)nc2c(c1=O)SC(C)C2 (stereo not given) | 0
40 | COc1ccc(CCn2c(C)cc(C(=O)CSc3nnnn3C)c2C)cc1 | 0
